PubChem BioAssay (NCI)
Compounds without any hit were thinned out: in the full panel of roughly 83,000, 20% have a hit.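 Assay: single dose, 48 h. Readout: percent growth (0 = no net growth; negative = cell death). Active: <10.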 A number with no mark means an inactive call. Active and inactive are the calls of the source.

How the values were obtained:
Assay in all cases: NCI-60 one-dose screen, 48 h (100 = growth as untreated, 0 = no growth, -100 = all killed)
Details in all cases: 10 µM unless noted
NCI-H23 lung = test system: NCI-H23 lung
NCI-H226 lung = test system: NCI-H226 lung
NCI-H322M lung = test system: NCI-H322M lung
HOP-62 NSCLC = test system: HOP-62 NSCLC
NCI-H460 lung = test system: NCI-H460 lung
HOP-92 NSCLC = test system: HOP-92 NSCLC
NCI-H522 lung = test system: NCI-H522 lung
A549/ATCC NSCLC = test system: A549/ATCC NSCLC
786-0 renal = test system: 786-0 renal
COLO 205 colon = test system: COLO 205 colon
DU-145 prostate = test system: DU-145 prostate
K-562 leukemia = test system: K-562 leukemia
MALME-3M melanoma = test system: MALME-3M melanoma
MDA-MB-231 breast = test system: MDA-MB-231 breast
RXF 393 renal = test system: RXF 393 renal
SF-268 CNS = test system: SF-268 CNS
SF-295 CNS = test system: SF-295 CNS
SF-539 CNS = test system: SF-539 CNS
UACC-257 melanoma = test system: UACC-257 melanoma
M14 melanoma = test system: M14 melanoma

| Structure (SMILES) | growth (NCI-H23 lung) | growth (NCI-H226 lung) | growth (NCI-H322M lung) | growth (HOP-62 NSCLC) | growth (NCI-H460 lung) | growth (HOP-92 NSCLC) | growth (NCI-H522 lung) | growth (A549/ATCC NSCLC) | growth (786-0 renal) | growth (COLO 205 colon) | growth (DU-145 prostate) | growth (K-562 leukemia) | growth (MALME-3M melanoma) | growth (MDA-MB-231 breast) | growth (RXF 393 renal) | growth (SF-268 CNS) | growth (SF-295 CNS) | growth (SF-539 CNS) | growth (UACC-257 melanoma) | growth (M14 melanoma) |
| --- | --- | --- | --- | --- | --- | --- | --- | --- | --- | --- | --- | --- | --- | --- | --- | --- | --- | --- | --- | --- |
| C/C(=C\c1ccn(-c2ccc(N)cc2C(F)(F)F)n1)[C@@H]1C[C@@H]2O[C@]2(C)CCC[C@H](C)[C@H](O)[C@@H](C)C(=O)C(C)(C)[C@@H](O)CC(=O)O1 | 19.9% | 59.4% | 23.4% | 24.5% | 9.25% (active) | 57% | 0.465% (active) | 9.78% (active) | 16.4% | -6.04% (active) | -14.1% (active) | 6.1% (active) | 39.9% | 16.4% | 9.23% (active) | 22.5% | 2.39% (active) | 3.05% (active) | 37.9% | – |
| CC(=O)O[C@H]1C(=O)[C@@]2(C)[C@H]([C@H](OC(=O)c3ccccc3)[C@]3(O)C[C@H](OC(=O)[C@H](OC(=O)OC[C@H]4COC(C)(C)O4)[C@@H](NC(=O)c4ccccc4)c4ccccc4)C(C)=C1C3(C)C)[C@]1(OC(C)=O)CO[C@@H]1C[C@@H]2O | 21.6% | 55.5% | 14.9% | 21.7% | 4.16% (active) | 53.4% | 5.12% (active) | 12.5% | 20.2% | -15.1% (active) | 5.18% (active) | 11.6% | 27.2% | -4.56% (active) | -7.11% (active) | 29.7% | -6.58% (active) | -13.3% (active) | 48.3% | – |
| COC(=O)[C@@H](C)C[C@H](Cc1ccccc1)NC(=O)c1nc([C@@H](C[C@H](C(C)C)N(C)C(=O)[C@@H](NC(=O)[C@H]2CC(=O)CCN2C)C(C)C)OC(C)=O)sc1C(C)C | 26.5% | -25.2% (active) | 30.1% | 15.6% | 3.43% (active) | 34.8% | -30.5% (active) | 18.7% | 6.83% (active) | -39.9% (active) | -11.3% (active) | 12.3% | 44.3% | 6.36% (active) | 6.58% (active) | 20% | -1.71% (active) | -18% (active) | 77.6% | – |
| Oc1c(CCl)cc(Cl)cc1CCl | 100% | 98.8% | 123% | 95.1% | 108% | 92.8% | 105% | 116% | 114% | 109% | 122% | 99.3% | 110% | 104% | 119% | 104% | 106% | 104% | 131% | – |
| Nc1ncnc2n[nH]nc12 | 72.7% | 72.3% | 42.3% | 40% | 95.1% | 77.3% | 34% | 73.4% | 56.2% | 70.5% | 57% | 59.6% | 55.1% | 74.9% | 75.8% | 81% | 53.5% | 86.8% | 58.1% | – |
| c1ccc(COc2ccc3[nH]cc(CCN(Cc4ccccc4)Cc4ccccc4)c3c2)cc1 | 77.5% | 73.8% | 100% | 99.4% | 91.6% | 81.6% | 82.9% | 85.2% | 91.9% | 101% | 98.8% | 71.1% | 91.3% | 83.3% | 91.2% | 92.4% | 91.4% | 97.1% | – | – |
| Fc1ccc(N2COOC3(OOC2)C2CC4CC(C2)CC3C4)cc1 | 69.4% | 105% | 91.1% | 83.6% | 101% | 29% | 85.2% | 90.2% | 12.6% | 116% | 90.8% | 26.7% | 106% | 95.5% | 115% | 91.5% | 87.5% | 82.5% | 89.6% | 89.5% |
| COc1ccc(C2=CC(c3ccc(OC)c(OC)c3)c3c(c4ccccc4oc3=O)O2)cc1OC (stereo not drawn) | 63.4% | 89.5% | 35.8% | 49% | 9.23% (active) | -12.5% (active) | -43.7% (active) | 39.4% | 25.7% | 9.01% (active) | 9.25% (active) | 1.17% (active) | 75.3% | 27.8% | 33.2% | 38.7% | -54.4% (active) | -17.8% (active) | 66.9% | 12.9% |
